FLuc counter – counter-screen for miR-21 project: firefly luciferase inhibitors or activators; P08659; purified FLuc, Km substrates, luminescence inhibition; Potency, µM (series often up to 57.5 µM), without a hit: top-dose activity change, negative = inhibition, usual class: inhibitors; 360,000 compounds, 6.9% hits; AID 588342;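 also: plate controls were vehicle for no effect and reference inhibitor for full effect; nearly all actives have a fitted effect of over 55% in size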
Target sequence (P08659 whole entry, looked up): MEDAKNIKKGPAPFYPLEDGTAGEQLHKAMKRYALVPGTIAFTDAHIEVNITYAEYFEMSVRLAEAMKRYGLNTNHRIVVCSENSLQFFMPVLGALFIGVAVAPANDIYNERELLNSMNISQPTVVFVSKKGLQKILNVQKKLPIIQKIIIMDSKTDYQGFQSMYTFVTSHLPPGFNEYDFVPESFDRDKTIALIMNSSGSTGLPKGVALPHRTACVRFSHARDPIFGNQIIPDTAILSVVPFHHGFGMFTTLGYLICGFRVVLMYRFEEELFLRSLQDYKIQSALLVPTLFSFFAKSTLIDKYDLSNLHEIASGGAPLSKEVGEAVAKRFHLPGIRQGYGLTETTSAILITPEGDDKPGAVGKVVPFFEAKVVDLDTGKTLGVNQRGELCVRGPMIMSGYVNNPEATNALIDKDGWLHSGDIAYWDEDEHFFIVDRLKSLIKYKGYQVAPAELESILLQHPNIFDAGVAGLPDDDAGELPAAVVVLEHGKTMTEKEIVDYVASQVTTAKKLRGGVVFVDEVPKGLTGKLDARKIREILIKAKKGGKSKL
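Biochemical qHTS of compounds, final roughly 60 µM downward over six points, against 10 nM purified firefly luciferase using Km concentrations of substrates (10 uM D-luciferin, 10 uM ATP) in Tris acetate pH 7.5 buffer; luminescence output.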
NPC1 promoter act – activates the NPC1 promoter; AID 485313; Huh7 NPC1 promoter luciferase reporter, 24 h; Potency, µM (highest dose often 9.22 µM), without a hit: at the top dose activation, hits mostly activators; 320,000 compounds, 2.4% hits; also: % of control where 0% means no effect; nearly all actives have a fitted effect of over 60% in size
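NPC1 promoter–luciferase Huh7 cells; 24 h compound; luminescence.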
ELG1 genotoxic – induces genotoxicity in HEK293T cells with luciferase-tagged ELG1; Potency, µM (series often up to 46 µM), for inactives: at the highest dose activity change, positive = activation, most hits filed as activators; HEK293T ELG1-luciferase reporter, luminescence, 16 h; 330,000 compounds, 1.3% hits; also: % of control where 0% means no effect; nearly all actives have a fitted effect of over 60% in size
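ELG1-luciferase HEK293T cells, 2,000/well; compound pinned in; 16 hr, 37 °C, 5% CO2; ONE-Glo, 30 min RT; luminescence on CCD imager.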
SMN2 splice up – increases expression of the SMN2 splice variant; HEK293 SMN2-luciferase splicing reporter, luminescence, 30-36 h; Potency, µM (doses to about 46.1 µM), for the others: at the top dose activity change, positive = activation, usual class: activators; 210,000 compounds, 2.8% hits; AID 1458; also: % of control where 0% means no effect; nearly all actives have a fitted effect of over 55% in size
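HEK293 cells carry an SMN2 […]–luciferase reporter in which exon 7 inclusion puts luciferase in frame. Cells were plated 10-12 h before compound addition, then incubated 30-36 h at 37C. ONE-Glo luminescence was read; sodium butyrate at 4.5 mM final served as control.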
Rab9 prom act – activates the Rab9 promoter. Huh7 Rab9 promoter-luciferase reporter, luminescence, 24 h. Potency, µM (highest dose often 9.22 µM), for the others: at the highest dose activation, negative = inhibition, actives largely listed as activators. 320,000 compounds, 2.8% hits; also: % of control where 0% means no effect; nearly all actives have a fitted effect of over 60% in size
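Huh7 reporter line, Rab9 promoter upstream of luciferase. Compound exposure 24 h at 37 °C in reduced-serum medium with 10% FBS. Read-out: luminescence.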
Starred values were filed as active, the others as inactive; ? = inconclusive; / = no result given; [ ] = another dose, or the depositor's remark. Most compounds without a hit are left out; they make up all but 7.4% or so of the library. Calls follow the shape of the dose curve; as a rule, active = well fitted curve in the direction sought with a large enough effect; inconclusive = small, poorly fitted or top-dose-only effect, or another doubt; inactive = no such curve, though single readings can be large; an effect the other way counts as inactive or inconclusive. Potency is read from the fitted curve at half-maximal effect.

SMILES	FLuc counter	NPC1 promoter act	ELG1 genotoxic	SMN2 splice up	Rab9 prom act
CCOc1ccc(OCc2ccc(C(=O)Nc3cc(OC)c(OC)c(OC)c3)o2)cc1	-14%	/	/	-14%	/
CCCOC(=O)CSc1nnc2ccc3ccccc3n12	9.5µM*	/	/	/	/
CCOC(=O)N1CCN(c2nc(-c3ccc(Cl)cc3)cs2)CC1	17µM*	3%	?	-26%	7%
Cc1ccc(NC(=S)N2CCc3[nH]c4ccccc4c3C2)cc1	-19%	1%	0%	/	0%
Cn1c(SCc2ccc(C(F)(F)F)cc2)nc2c([nH]c3ccccc32)c1=O	1%	/	/	/	/
COc1ccc(/C=C/c2nc3ccccc3n2Cc2ccc(OC)c(OC)c2)cc1	0.43µM*	1.6µM*	2.1µM*	/	0.79µM*
CN(C(=O)CSc1ncnc2sc(-c3ccccc3)cc12)C1CCS(=O)(=O)C1 (stereo unspecified)	17µM*	-1%	-6%	-47%	9%
CC1CC(C)CN(C(=O)CNC(=O)c2sc3ccccc3c2Cl)C1 (stereo unspecified)	?	5%	-1%	/	13%
Cc1cc(C)nc(Nc2n[nH]c(COc3ccccc3)n2)n1	3%	?	0%	-14%	?
Cc1[nH]n(C(N)=S)c(=O)c1N=Nc1cc(-c2ccc(Br)cc2)[nH]n1	1.7µM*	22%	8%	?	?
COc1ccc2c(Sc3ccccc3)c(C(=O)NCc3cc(Br)ccc3OC)[nH]c2c1	-8%	/	/	/	/
CCOc1ccc(NC(=O)c2ccccc2SC)cc1	17µM*	?	?	/	?
CCN(CC)CCN(C(=O)c1ccco1)c1nc2cc(C)cc(C)c2s1	-6%	/	/	/	/
COc1cccc(C(=O)N/N=C/c2cn[nH]c2-c2ccc(OC)cc2OC)c1	15µM*	-2%	-2%	5%	-2%
CC(=O)c1ccc(NC(=O)Cn2c(-n3nc(C)cc3C)nc(C)cc2=O)cc1	-3%	/	/	/	/
CN(Cc1nc(-c2cccc(Cl)c2)no1)C1CCOCC1	?	?	?	/	2µM*
COc1cc([N+](=O)[O-])ccc1N/C=C/C(=O)c1cccs1	0.12µM*	0.5µM*	?	1.6µM*	1.1µM*
CC/C(=N\Nc1ccccc1[N+](=O)[O-])c1ccc(O)cc1	27µM*	6%	10%	/	0%
Cc1ccc(Cl)cc1NC(=O)C1CCN(c2nnc(C)c3c(C)n(-c4ccccc4)nc23)CC1	-10%	/	/	/	/
Cc1ccc(-n2nc3ccc(NC(=O)c4ccco4)cc3n2)cc1	9.5µM*	19%	15µM*	1%	?
CCOc1ccc(N(CC(=O)NCc2ccccc2C)S(C)(=O)=O)cc1	13µM*	3.2µM*	?	/	?
Cc1ccc2[nH]c(O)c(N=NC(N)=S)c2c1	2%	-4%	5%	/	1%
CC(C)=CC(=O)Nc1ccc(OCc2ccccc2)cc1	13µM*	?	?	17%	?
c1ccc(-c2n[nH]c(-c3ccccn3)n2)nc1	15µM*	3.5µM*	6.5µM*	11µM*	2.8µM*
CC1CC(C)CN(S(=O)(=O)N2CCCC(C(=O)NC(C)c3ccccc3)C2)C1 (stereo unspecified)	1%	3%	-2%	/	-4%
SMILES	FLuc counter	NPC1 promoter act	ELG1 genotoxic	SMN2 splice up	Rab9 prom act
C/C(N)=C(/C#N)C(=O)CSc1ccccc1F	?	?	?	?	3.5µM*
COc1cc(C2CC(=O)Nc3c2c(=O)n(C)c2ncnn32)cc(OC)c1OC (stereo unspecified)	2%	/	/	4%	/
CCOC(=O)Nc1cccc(C(=O)O)c1	-19%	?	7%	13µM*	?
O=c1oc2cc(OCc3ccc(C(F)(F)F)cc3)ccc2cc1-c1ccccn1	0%	-4%	-3%	-4%	-3%
CCOC(=O)c1cccc(NC(=O)c2cc3sccc3n2Cc2ccc(Cl)cc2)c1	-1%	/	/	12%	/
Clc1ccc(-c2cc(CN3CCOCC3)no2)cc1	12µM*	1.6µM*	?	/	0.89µM*
CCOC(=O)c1cnc(Nc2nc3ccccc3o2)nc1CSC(=S)N(CC)CC	-11%	8%	0%	-7%	13%
CCOc1ccc(NC(=S)Nc2cc(-c3ccccc3)[nH]n2)cc1	21µM*	0%	-4%	-7%	3%
CC(=O)c1ccc(N2CCN(c3ncnc4c3c(-c3ccccc3)cn4-c3ccc(Cl)cc3)CC2)cc1	2%	/	/	/	/
O=C(COc1cc2oc(=O)c3c(c2cc1Cl)CCC3)NCc1ccncc1	-2%	-8%	-2%	/	-1%
COC(=O)c1ccc(N2CCOCC2)c(F)c1	?	0%	?	-6%	12%
Brc1ccc(OCc2cn3ccccc3n2)cc1	2.7µM*	1.6µM*	?	10µM*	0.63µM*
CCNC(=O)CN(CCc1ccccc1)S(=O)(=O)c1ccc(OC)cc1	-1%	1%	-1%	-17%	3%
CCN(CCn1cccn1)C(=O)CCc1nnc(-c2ccc3c(c2)OCO3)o1	-18%	0%	8%	/	7%
COc1ccccc1NC(=O)NC1CCCCCCC1	13µM*	-2%	-3%	/	2%
N#Cc1ccccc1S(=O)(=O)N1CCN(CC(O)CN2CCOCC2)CC1 (stereo unspecified)	5%	-5%	1%	/	1%
COc1ccc(NC(=S)N2CCC(C(=O)c3ccc(C)cc3)CC2)cc1	?	1%	-3%	/	-6%
CCOc1ccccc1NC(=O)C1CCN(S(=O)(=O)c2cc(Br)cc3c2N(C(C)=O)CC3)CC1	-17%	/	/	-5%	/
CCn1c(SCC(=O)N/N=C/C(C)=C\c2ccco2)nnc1-c1ccccc1	13µM*	-1%	1%	-9%	1%
O=C(CCCN1C(=O)/C(=C/c2cccs2)SC1=S)Nc1cc([N+](=O)[O-])ccc1O	8%	-6%	-1%	/	0%
CCOC(=O)c1cnn(-c2nc(C)cc(C)n2)c1N	?	5%	11%	-3%	5%
COc1ccc(CNc2ccc(N3CCOCC3)cc2)cc1	27µM*	13%	-3%	/	?
COc1ccc(-c2ccc(NS(=O)(=O)c3ccccc3Cl)cc2)nn1	-16%	/	/	/	/
Nc1c(N(CCC2=CCCCC2)C(=O)c2ccc([N+](=O)[O-])o2)c(=O)[nH]c(=O)n1Cc1ccccc1	-2%	6%	-21%	/	0%
Cc1ccc(-c2nc(NC(=O)CSc3nnc(C)s3)ns2)cc1	19µM*	8%	3%	6%	-7%
COc1ccc(O)c(/C=N/NC(=S)Nc2cccnc2)c1	9.5µM*	12%	18%	-43%	-7%
CC(C)C1N(C(=O)CN2CCCCC2)CCN1S(=O)(=O)c1ccccc1 (stereo unspecified)	0%	0%	1%	-15%	-4%
CCc1nnc(NS(=O)(=O)c2ccc(NC(=O)c3ccc(Br)cc3)cc2)s1	27µM*	-6%	0%	/	0%
C=CCNC(=S)NC(=O)c1oc2ccccc2c1C	9.5µM*	?	?	?	4µM*

Source: PubChem BioAssay
